PABP FP inh = PABP-poly(A) binding inhibition | P11940 | hit rate 1% among 290,000 | AID 2014 | PABP-poly(A) RNA binding, fluorescence polarization | calls only at 35 µM;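 also: calls also rest on retests at 20 µM and on dose response follow-up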
eIF4H FP inh = inhibitors of RNA binding by human eIF4H. Q15056. eIF4H fluorescence polarization binding assay. inhibition, % at 35 µM. hit rate 0.94% among 290,000;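 also: calls also rest on retests at 20 µM and on dose response follow-up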
ABCB6 inh 2 = inhibitors of human ABC transporter ABCB6 | Q9NP58 | K562-ABCB6 porphyrin accumulation, flow cytometry, 1 h; active compounds read low | fluorescence ratio to DMSO, % at 10 µM | hit rate 0.19% among 360,000;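 active = fluorescence ratio to DMSO below 75%, the collection mean minus 3 SD; inconclusive = too few cells collected in the well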;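 also: signal is porphyrin accumulated inside mitochondria; 100% equals median channel fluorescence of DMSO control wells; lower ratio means ABCB6 inhibition with less porphyrin fluorescence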
PHOSPHO1 block = PHOSPHO1 (human) inhibition. hit rate 1.1% among 290,000. recombinant PHOSPHO1, absorbance phosphatase assay. Q8TCT1. inhibition, % at 13.3 µM; in the data active = inhibition above about 60%
Target sequence (Q8TCT1 whole entry, looked up): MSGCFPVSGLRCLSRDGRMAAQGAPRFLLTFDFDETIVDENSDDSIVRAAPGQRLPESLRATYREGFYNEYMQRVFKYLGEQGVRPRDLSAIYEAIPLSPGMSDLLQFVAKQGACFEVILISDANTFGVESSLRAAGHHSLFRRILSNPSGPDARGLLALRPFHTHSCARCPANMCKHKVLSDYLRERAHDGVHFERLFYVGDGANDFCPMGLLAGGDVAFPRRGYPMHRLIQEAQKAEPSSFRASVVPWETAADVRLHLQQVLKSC
AI-2 QS mod = modulates the Vibrio harveyi AI-2 quorum sensing system; Vibrio harveyi JMH597 AI-2 luminescence/OD600 ratio, 9 h; active compounds read low; strain lacks LuxN and CqsS sensors; 0 = neutral-control median; activity change, % at 7.5 µM; hit rate 0.4% among 300,000; in the data active = activity change below about -75%, passing the limit was not always enough; inconclusive = no clear call, values can overlap the other calls;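 also: luminescence divided by OD600 gain over 9 h not by final OD600 alone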
MLLE-PAM2 inh = blocks PAM2 peptide binding to the PABP1 MLLE domain; P11940; GST-MLLE / FITC-PAM2 fluorescence polarization; inhibition, % at 20 µM; AID 588489; hit rate 0.36% among 360,000; in the data active = inhibition above about 35%, passing the limit was not always enough;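 also: plate controls were DMSO wells with GST-MLLE for no effect and wells lacking GST-MLLE protein for full effect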
* = called active by the depositor; i = inactive; ? = inconclusive; . = no result given; + = active, no number. The list is not random: actives were taken first. Their share in the collection is about 2.6%. Unless noted, no rule for the calls is given here.

SMILES	PABP FP inh	eIF4H FP inh	ABCB6 inh 2	PHOSPHO1 block	AI-2 QS mod	MLLE-PAM2 inh
Cc1cc(C)cc(-n2cccc2/C=C2/C(=N)N3C(=NC2=O)SN=C3S(C)(=O)=O)c1	+	28.9*	101.0	8.5	12.1	-36.2
COc1ccc(NC(=O)c2cc(C3CCCCN3C(=O)c3ccc(NC(C)=O)cc3)on2)c(C)c1 (centres undefined)	.	.	96.0	.	.	0.1
CCC(CC)C(=O)c1c[nH]c(C(=O)NCCCN2CCOCC2)c1	i	-10.0	98.0	66.4*	-3.1	-3.3
Cc1ccc(NC(=O)OCc2cccs2)cc1	i	-12.5	.	8.0	-90.0*	.
CCCC(=O)Nc1c(-c2ccccc2)[nH][nH]c1=O	.	.	98.0	.	.	0.2
CC1=C/C(=C/N(C)c2ccccc2)C(=O)S1	+	51.8*	100.0	31.1	-1.4	39.2
Cn1c(N)c(C#N)c(-c2ccccc2)c(C#N)c1=O	.	.	97.0	.	.	1.3
COC(=O)c1sc2nc(-c3ccco3)ccc2c1N	i	55.1*	105.0	27.3	17.3	19.3
CCn1c(O)c(C=NCc2ccccc2)sc1=S	i	-8.8	98.0	24.6	-8.2	19.5
CCN1C=C(Cc2ccc(F)cc2)C2=C(C1)C(c1ccc(F)cc1)C(C#N)=C(N)O2 (centres undefined)	i	41.9	111.0	16.2	24.4	4.7
O=C(CSc1ccccn1)N/N=C/c1ccccc1[N+](=O)[O-]	+	+	84.0	10.9	14.1	-5.2
CC(C)CNC(=S)NNC(=O)c1ccc2c(c1)OCO2	i	-8.9	105.0	61.5*	21.9	-33.4
O=C(NCC1CC1)c1cc2c(c(-c3cccc(-c4ccccc4F)c3)n1)[C@@H](CCO)N(C(=O)CC1CC1)C2	.	.	97.0	.	.	.
CCOc1cc(/C=C2/NC(=O)NC2=O)cc(Br)c1OCc1ccc(C(=O)O)cc1	i	101.6	105.0	85.7*	24.0	-91.2
O=S1(=O)N[C@H](Cc2ccccc2)COc2cc(N3CCN(Cc4ccccc4F)CC3)ccc21	.	.	100.0	.	.	.
Cc1ccc(-n2c(N)c(C(N)=O)sc2=S)cc1	i	6.8	99.0	92.8*	22.0	32.3
O=C(NC1CCCC1)c1ccc2nc(-c3ccco3)c(-c3ccco3)nc2c1	+	101.5*	96.0	44.7	.	33.8
Cc1ccc(-c2ccc(C3C(C#N)=C(N)Oc4n[nH]c(C)c43)o2)cc1 (centres undefined)	+	53.7*	99.0	42.0	1.0	-16.4
O=C(O)c1ccccc1/C=N/NC(=O)c1cc(-c2ccco2)nc2ccccc12	+	81.9*	97.0	35.7	60.7	-24.7
CCNC(=O)C1(C)CCN(Cc2cccc(C(F)(F)F)c2)C1 (centres undefined)	.	.	109.0	.	.	-11.6
COc1ccc(CCN2C(=O)CCC3=C2CCCC3=O)cc1OC	.	.	94.0	.	.	-0.4
CCCCCC(=O)Nc1nc(C)c(-c2csc(Nc3ccccc3OC)n2)s1	i	-5.3	103.0	74.3*	4.9	9.8
C/C(=N\Nc1ncnc2sc(C)c(C)c12)c1ccccn1	+	?	524.0	27.9	-88.0*	-7.8
CCn1c(SCC(=O)c2ccccc2)nnc1-c1cnccn1	i	-4.4	91.0	7.0	0.1	4.7
COc1ccccc1N1CCN(S(=O)(=O)c2ccc3c(c2)NC(=O)C(C)S3)CC1 (centres undefined)	i	0.1	100.0	26.1	15.5	11.0
SMILES	PABP FP inh	eIF4H FP inh	ABCB6 inh 2	PHOSPHO1 block	AI-2 QS mod	MLLE-PAM2 inh
CCc1nc2c(OCc3ccc(F)cc3)cccn2c1N(C)C(=O)COc1ccccc1	.	.	95.0	.	.	5.8
CCC(=O)N1CCC(C)(C(=O)NCc2cccc(OC)c2)C1 (centres undefined)	.	.	96.0	.	.	3.7
Cc1cccc2sc(=S)[nH]c12	.	.	99.0	.	.	16.6
COC(=O)C1=C(C(=O)OC)SC(=C2C(=S)C(C)(C)N(C(=O)C3CC3)c3ccccc32)S1	i	-14.5	94.0	78.7*	22.3	39.5*
Oc1cccc(C=NCc2ccccc2)c1O	+	90.3*	102.0	7.1	23.3	-1.5
O=C(NCCc1ccccc1)c1ccc2nc(-c3ccco3)c(-c3ccco3)nc2c1	+	88.5*	102.0	53.3	33.1	16.1
COc1cc(Nc2ccn3nc(-c4ccc(F)cc4)cc3n2)cc(OC)c1OC	.	.	97.0	.	.	-7.4
CCCCN1Cc2c(nc3cc(-c4ccco4)[nH]n3c2=O)C1=O	+	88.1*	96.0	24.4	21.6	3.2
Cc1cccc(OCC(=O)O/N=C(\N)c2ccccn2)c1C	i	-4.9	90.0	20.6	-93.4*	0.1
Cc1ccc2c(c1)C1CN(C)CCC1N2C(=O)COc1ccc(N(C)C(=O)c2ccccc2)cc1 (centres undefined)	i	2.8	103.0	-39.7	4.0	0.7
O=C(COC(=O)c1cncc(Br)c1)NCc1ccc(F)cc1	?	9.9	99.0	16.6	19.0	-4.0
CCc1n[nH]c(=S)n1/N=C/c1cc(Br)c(OC)cc1OC	i	4.7	96.0	60.3*	19.3	-32.8
Cc1onc(-c2c(F)cccc2Cl)c1C(=O)NC1CCCCCC1	i	3.9	96.0	37.0	25.1	1.6
O=C(COC(=O)/C=C/c1ccccc1)NCCC1=CCCCC1	i	-4.6	96.0	-11.2	10.6	4.7
COc1ccccc1C1CC(c2cccs2)=NN1C(=O)CCC(=O)O (centres undefined)	i	-12.2	102.0	.	23.2	-26.5
OCCN(Cc1ccccn1)Cc1ccccn1	.	.	100.0	.	.	-5.2
O=C(Nc1cccc(C(=O)O)c1)/C(=C\c1ccccc1)NC(=O)c1ccco1	.	.	98.0	.	.	7.8
N/C(Cn1cncn1)=N\NC(=O)C(=O)Nc1ccc(Cl)cc1Cl	i	-7.4	103.0	60.0*	32.0	8.3
COC(=O)[C@H](CC(C)C)NS(=O)(=O)c1ccc(F)cc1Br	.	.	99.0	.	.	3.1
CN1C(C(=O)c2ccccc2)=C(N)c2ccccc2S1(=O)=O	i	0.0	95.0	64.2*	5.5	-3.9
Cc1ccccc1-n1c(=O)cc(N2CCc3ccccc3C2)[nH]c1=O	+	79.3*	100.0	10.5	26.9	22.2
CCOC(=O)C1(C)CCN1C(=O)c1ccccc1Br (centres undefined)	.	.	91.0	.	.	-4.2
Cc1nc(N)sc1-c1csc(NCc2ccccc2)n1	i	10.7	102.0	67.3*	5.3	-44.3
CCN1C(=O)/C(=C/c2ccc(C)s2)NC1=S	i	-8.6	104.0	76.4*	-9.3	-118.3
COc1cc(C(=S)N2CCCC2)ccc1O	i	1.7	90.0	30.9	15.1	40.3*
O=C(CSc1ccccn1)N/N=C/c1cc([N+](=O)[O-])ccc1O	i	12.2	101.0	25.1	?	-2.7

Screening data (PubChem BioAssay)
